Screening data (PubChem BioAssay)
This excerpt belongs to a sample that is enriched for hits.
FECH block: blocks human mitochondrial ferrochelatase activity; 20,000 tested, 3.3% active; calls only at 10 µM (by protocol); purified FECH, Ni-mesoporphyrin absorbance 550 nm; AID 1671448; P22830;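 active = enzyme reaction rate more than 3 SD below the solvent-only control wells on the same plate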;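 also: lower slope than DMSO wells means FECH inhibition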
Target sequence (P22830 whole entry, looked up): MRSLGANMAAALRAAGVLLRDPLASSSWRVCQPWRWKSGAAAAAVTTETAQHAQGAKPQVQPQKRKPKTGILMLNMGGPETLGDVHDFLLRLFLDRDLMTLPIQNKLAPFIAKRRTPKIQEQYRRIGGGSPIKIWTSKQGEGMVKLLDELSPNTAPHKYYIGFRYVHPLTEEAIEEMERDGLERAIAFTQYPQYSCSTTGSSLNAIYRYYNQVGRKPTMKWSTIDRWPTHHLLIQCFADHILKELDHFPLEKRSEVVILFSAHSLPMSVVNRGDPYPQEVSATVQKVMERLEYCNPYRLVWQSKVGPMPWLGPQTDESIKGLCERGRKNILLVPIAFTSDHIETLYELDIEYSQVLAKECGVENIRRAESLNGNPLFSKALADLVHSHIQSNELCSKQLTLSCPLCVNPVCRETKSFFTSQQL
Calls only; - = inactive; + = active, no number.

SMILES | FECH block
Cc1cccc(CN2CCN(CC(=O)Nc3ccc(C)c(C)c3)S2(=O)=O)c1 | +
CCC(=O)Nc1ccccc1-c1nnc(SC(C)C(=O)Nc2ccc(C(C)=O)cc2)[nH]c1=O (configuration not stated) | -
CCc1c(C)nc2ncnn2c1Sc1ccc(NC(=O)Nc2cc(OC)c(OC)c(OC)c2)cc1 | +
CCCc1cc(N2CCC(C(C)N3CCN(C)CC3)CC2)nc(C)n1 (configuration not stated) | -
CCCc1cc(Sc2ccc(NC(=O)Nc3ccc(Cl)cc3)cc2)n2ncnc2n1 | -
COc1ccc(CNc2nc3nc(CNc4cccc(C)c4)cc(=O)n3[nH]2)cc1 | -
CCn1c2ccccc2c2cc(NC(=O)c3nc4ccccc4n(C)c3=O)ccc21 | -
Cc1ccccc1C1=CCN(c2ncc(NS(=O)(=O)c3ccc(F)c(F)c3)cc2C(=O)O)CC1 | -
Cc1ccc(C)c(OC(C)C(=O)NCCNc2cccnc2)c1 (configuration not stated) | -
CC(C)(C)CNC(=O)c1[nH]cnc1C(=O)NC1CCCC1 | -
COCCN(CCc1ccncc1)C(=O)C1CCN(c2ccc(-c3cccs3)nn2)CC1 | -
CCCn1cnc2nc(CSc3ccccc3NC(=O)c3ccc(Cl)cc3)cc(=O)n21 | +
CCOc1cc(C(=O)Nc2cc(N3CCCS3(=O)=O)ccc2C)cc(OCC)c1OCC | -
COc1ccccc1NC(=O)c1ccc(=O)n(Cc2ccc(F)cc2)c1 | -
CCc1nc(N2CCC(N3CCCC(C(=O)N4CCCC4)C3)CC2)ncc1C (configuration not stated) | -
Cn1c(=O)c2c(-c3ccc(Cl)cc3)c(NCCc3ccccc3)oc2n(C)c1=O | -
CN(CCOc1ccccc1)Cc1ccc(O)c(O)c1 | -
CC(C)CCNC(=O)C1(C)Cn2c(cc3occc32)C(=O)N1CCN1CCOCC1 (configuration not stated) | -
Cc1cc(Sc2ccccc2NC(=O)Nc2cccc(F)c2)n2ncnc2n1 | -
CCc1ccccc1C(=O)NCC1CCCN(Cc2ccncc2)C1 (configuration not stated) | -
CCn1nc(C)c(CNC(C)CC(C)(C)OC)c1C (configuration not stated) | -
CCOC(=O)c1cc2ccsc2n1CC(=O)N(CC)c1ccccc1 | +
Cn1c(=O)c(C(=O)N2CCN(c3cccc(Cl)c3)CC2)nc2ccccc21 | -
Cc1cccc(-n2c(CN3CCN(S(=O)(=O)c4cc(C)c(C)cc4C)CC3)nc3cccnc32)c1 | -
Cc1ccc(C2=CC(c3ccc(F)cc3)n3nc(NS(C)(=O)=O)nc3N2)cc1 (configuration not stated) | -
SMILES | FECH block
CN(Cc1nc2ccsc2c(=O)[nH]1)CC1(O)CCCN(CC2CCC2)C1=O (configuration not stated) | -
O=C1CCS(=O)(=O)N1c1ccc(S(=O)(=O)NC2CC2)cc1 | +
O=C(c1cc(=O)n(-c2ccccc2)[nH]1)N1CCOC(c2ccc(F)cc2)C1 (configuration not stated) | -
CCc1cc(Sc2ccc(NC(=O)c3ccccc3)cc2)n2ncnc2n1 | -
COc1ccc(CN2CCCN(CC(=O)Nc3ccccc3F)S2(=O)=O)cc1 | -
COc1ccc(-c2cc(N3CCN(C(=O)NCc4ccc(C)cc4)CC3)ncn2)cc1 | -
O=c1[nH]nc(CN2CCOCC2)n1-c1ccc2c(c1)OCO2 | -
COCCn1c(CNC(=O)c2ccc(OC)c(OC)c2)nc2cccnc21 | -
CCCc1cc(CNC2CCN(C(=O)C3CCCO3)CC2)on1 (configuration not stated) | -
Cn1c(=O)n(C)c2cc(CNC3CCC(=O)N(CC4CC4)CC3)ccc21 (configuration not stated) | -
O=c1c2c(nc3nc(CNc4ccccc4)[nH]n13)CCC2 | +
O=C(NC1CCCCC1)c1nc[nH]c1C(=O)NCc1ccccc1 | +
O=C(c1ccccc1Oc1ccccc1)N1CCCC(O)(CO)C1 (configuration not stated) | -
COc1ccc(NC(=O)CN2c3ccc(Br)cc3-c3ccccc3S2(=O)=O)cc1 | -
O=C1NC(Cc2ccccc2)(C2CCNCC2)C(=O)N1Cc1nccs1 (configuration not stated) | -
NS(=O)(=O)c1ccc(CCNC(=O)c2cc(-c3ccc(Cl)cc3)on2)cc1 | -
CCN(CCNC(=O)C1CCCN(c2ncnc3c2nc2n3CCCCC2)C1)Cc1ccccc1 (configuration not stated) | -
Cc1cccc(OCCN2CCCCC2CO)c1C (configuration not stated) | +
Cc1cnc(-c2c(-c3ccccc3)ncn2Cc2ccccc2CN(C)C)[nH]1 | -
CCOc1ccc(NC(=O)CN2CCCN(Cc3cccc(F)c3)S2(=O)=O)cc1 | -
COc1ccccc1NC(=O)CN1CCN(Cc2ccccc2Cl)S1(=O)=O | -
COc1ccc(CN2CCCN(CC(=O)Nc3ccc(OC)cc3)S2(=O)=O)cc1 | -
COc1ccc(CNc2nc3nc(CNc4ccc(C)cc4C)cc(=O)n3[nH]2)cc1 | +
Cc1ccc(CN(Cc2cnn(C)c2)CC(C)C)n1-c1cccnc1 | -
Cc1ccc(Cl)cc1NC(=O)N1CCC(n2cnc3cccnc32)CC1 | -
SMILES | FECH block
CCc1csc(CNC(=O)c2ncc[nH]2)n1 | +
CCCc1cc(Sc2ccc(NC(=O)c3cccc(F)c3)cc2)n2ncnc2n1 | +
c1cc(CN2CCN3CCCC3C2)n(-c2nccs2)c1 (configuration not stated) | -
Cc1ccc(CN2CCCN(Cc3c(F)cccc3Cl)S2(=O)=O)cc1 | +
CCCc1c(C)nc2ncnn2c1Sc1ccc(NC(=O)Nc2ccc(OC)c(OC)c2)cc1 | -
Cc1ncc(CO)c2cc(C3=NS(=O)(=O)c4ccccc4N3)c(=O)oc12 | +
Cc1cccc(S(=O)(=O)N2CCN(c3nc(C)cc(N(C)C)n3)CC2)c1 | -
COC(=O)C1CCN(S(=O)(=O)c2cc(N3C(=O)CCS3(=O)=O)ccc2C)CC1 | +
CC(C)c1ccc2c(c1)-c1ccccc1S(=O)(=O)N2CC(=O)NCc1cccnc1 | +
CCCc1cc(Sc2ccc(NC(=O)Nc3cccc(Cl)c3)cc2)n2ncnc2n1 | -
COc1ccc(CCNC(=O)CN2c3ccc(C(C)C)cc3-c3ccccc3S2(=O)=O)cc1 | -
Cc1cccc(OCCN2CCCN(C(=O)c3ccco3)CC2)c1C | -
Cc1c(NCc2cccnc2)cccc1C(=O)NCCN1CCCC1=O | -
O=C(NC1CC1)C1CCCN(C2CCN(c3ccc(C(F)(F)F)cn3)CC2)C1 (configuration not stated) | -
COc1ccc(NC(=O)CN2c3ccc(C(C)C)cc3-c3ccccc3S2(=O)=O)cc1Cl | -
COc1cccc(NC(=O)CN2CCCN(Cc3cccc(F)c3)S2(=O)=O)c1 | -
Cn1ccc2c(-c3cccc(O)c3)ccnc21 | -
CCCc1c(C)nc2ncnn2c1Sc1ccc(NS(=O)(=O)c2ccc(F)cc2)cc1 | -
CCN(CC)S(=O)(=O)c1cc(N2C(=O)CCS2(=O)=O)ccc1C | -
Cc1cc(C)cc(-n2c(CN3CCN(S(=O)(=O)c4cccc5nsnc45)CC3)nc3cccnc32)c1 | +
COc1ccc(NC(=O)COc2cc(C)nc(-c3ccc(C)cc3)n2)c(OC)c1 | -
CC1CCN(c2ccc(NC(=O)CN3C(=O)c4ccccc4S3(=O)=O)cc2Cl)CC1 | -
Cc1cc(C)n2nc(CN(C(=O)c3cccc(Cl)c3)c3ccc(F)cc3)nc2n1 | -
COc1ccc(NC(=O)CSCc2nc(-c3ccccc3)no2)cc1 | -
Cc1nc(-c2cccc(NC(=O)Nc3ccc(S(N)(=O)=O)cc3)c2)no1 | -
SMILES | FECH block
Cc1ccc(N2C(=O)CCS2(=O)=O)cc1S(=O)(=O)Nc1ccccc1Br | -
O=C(CN1c2ccc(Br)cc2-c2ccccc2S1(=O)=O)Nc1ccc(F)cc1F | -
COc1ccccc1CNc1nc2nc(CN3CCc4ccccc4C3)cc(=O)n2[nH]1 | -
COc1ccc(NC(=O)CN2CCN(Cc3ccccc3C)S2(=O)=O)cc1 | -
Cc1ccc(N2CC(NC(=O)C3CC3)CC2=O)cc1C (configuration not stated) | -
COc1cccc(S(=O)(=O)N2CCN(Cc3nc4cccnc4n3-c3ccccc3)CC2)c1 | -
